Screening data: PubChem BioAssay, several laboratories
The list is not random: actives were taken first. Their share in the collection is about 1%.
HSV augment: increases HSV replication in cells; HSV replication augmentation in cells, fold increase; maximum fold increase; hit rate 0.005% among 220,000; in the data active = maximum fold increase above about 1.5; tested in PC3 cells
GC-B act: GC-B (human) receptor activation; hit rate 0.11% among 370,000; P20594; activation, % at 10 µM; HEK293-GC-B cells, CNP EC30, cGMP TR-FRET; 0% at EC30 CNP, 100% saturating CNP;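 active = activation at 10 µM reaching about 35% in either raw or pattern-adjusted values, limit read from the data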
A1 inh: inhibitors of the anti-apoptotic protein A1, read as caspase activation; hit rate 0.066% among 330,000; caspase activation, % (no concentration beside the values); AID 2462; MEF A1-2A-BIM cells, Caspase-Glo 3/7 luminescence, 3 h; percent of clofoctol response, vehicle zero;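 active = over half of replicate activation scores above 10%, or exactly half above 10 with the replicate mean above 10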
H9c2 TAG inh: inhibitors of triacylglycerol accumulation | H9c2 cells, Nile Red lipid (TAG) fluorescence; cells loaded with 200 µM oleic acid | inhibition, % at 12.5 µM | hit rate 0.66% among 230,000 | AID 651582;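 active = pattern-corrected inhibition of lipid staining of at least 50% with the nuclear-stain viability signal not falling by more than 50%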;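 also: 0% = DMSO wells and 100% = triacsin C control wells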
GC-A act: GC-A (human) enzyme activation. HEK293 GC-A cells, cGMP TR-FRET, EC30 ANP; 0% at EC30 ANP, 100% saturating ANP. hit rate 0.14% among 370,000. activation, % at 10 µM; in the data active = activation above about 40%
Efflux pump inh: antifungal efflux pump inhibition, Nile Red retention; S. cerevisiae Candida pump triplex; inhibition, % at 10 µM; hit rate 0.44% among 330,000; AID 485275;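 active = plate passing quality check with inhibition over a set limit, or well fluorescence over plate mean plus 4 SD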;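 also: Nile Red retained in pooled yeast measured as flow cytometry median fluorescence; 0% = buffer negative control and 100% = Enniatin B positive control; higher means more Nile Red kept so more efflux inhibition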
Yeast cmpd fluor: compound fluorescence in yeast efflux pump counter-screen; AID 588517; S. cerevisiae AD/pABC3, flow cytometry; shares compounds with Efflux pump inh; hit rate 4% among 1,700; fluorescence ratio to DMSO, % at 10 µM;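 active = fluorescence ratio to DMSO above its plate's cutoff, the plate mean ratio plus 5 SD, cut at about 210% in these data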;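 also: unstained yeast with no Nile Red so the signal is compound autofluorescence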
CaMdr1 efflux inh: blocks the Candida albicans Mdr1 efflux pump in yeast; S. cerevisiae AD/CaMDR1, Nile Red efflux, flow cytometry; hit rate 1% among 1,700; inhibition, % at 10 µM; shares compounds with Efflux pump inh; AID 588518; in the data active = inhibition above about 26%;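 also: 0% = DMSO vehicle and 100% = reference inhibitor; higher means more Nile Red retained so more efflux inhibition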
CaCdr2 efflux inh: Candida Cdr2 efflux pump inhibition; shares compounds with Efflux pump inh; S. cerevisiae AD/CaCDR2, Nile Red retention, flow cytometry; Nile Red retention ratio vs DMSO, % at 10 µM; hit rate 4% among 1,700; in the data active = Nile Red retention ratio vs DMSO above about 190%;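 also: higher ratio means more blocking of Cdr2 efflux of the dye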
CaCdr1 efflux inh: Candida Cdr1 efflux pump inhibition | shares compounds with Efflux pump inh | S. cerevisiae AD/CaCDR1, Nile Red efflux, flow cytometry | inhibition, % at 10 µM | hit rate 1% among 1,700 | AID 588522;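 active = inhibition above the screen-wide mean plus twice its standard deviation, cut at about 32% in these data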
Numbers without * were called inactive; i = inactive; u = inconclusive; x = no result given.

SMILES	HSV augment	GC-B act	A1 inh	H9c2 TAG inh	GC-A act	Efflux pump inh	Yeast cmpd fluor	CaMdr1 efflux inh	CaCdr2 efflux inh	CaCdr1 efflux inh
COC(=O)C1=C(C)N(Cc2ccccc2)C(=NCc2ccc(OC)cc2)N[C@H]1c1cccc(F)c1	x	-14	0	121	-6	0	x	x	x	x
CCCNC(=O)Nc1ccc2c(c1)C(=O)N(C)[C@H]1CC[C@@H](CC(=O)OC)O[C@H]1CO2	x	2	x	x	0	x	x	x	x	x
Cc1ccc(O)c(C(=O)c2cnc3c(c2)CN(CCC(C)C)C(=O)N3)c1	i	0	0	37	7	0.6*	107	0	104	0
CN(C)S(=O)(=O)Nc1ccc(NS(=O)(=O)N(C)C)c(S(=O)(=O)c2ccccc2)c1	i	6	0	7	1	0.7*	106	0	109	0
CC(=O)NCCNc1nc2c(-c3cccc(C(F)(F)F)c3)nnn2c2ccccc12	x	5	1	x	8	0	x	x	x	x
NC(=S)N/N=C/c1ccccc1	i	-1	1	x	3	2	x	x	x	x
CCOc1ccc(C(=O)Nc2cccc(-c3cc4ccccc4oc3=O)c2)cc1[N+](=O)[O-]	u	0	1	45	-4	1.0*	107	0	101	0
Cc1ccc(-n2c(SCC(=O)Nc3ccc(N4CCOCC4)cc3)nc3ccccc3c2=O)cc1	i	2	-1	x	0	9.6*	104	0	123	0
CCN(CC)C(=O)CC[C@H]1CC[C@]2(CCCN(Cc3nccs3)C2)O1	x	-4	x	x	-1	x	x	x	x	x
Cc1cc(C(=O)NC2CC(C)(C)Cc3c2cnn3-c2cccc(F)c2)n(C)n1 (centres undefined)	x	-3	1	4	-1	0	106	0	123	0
CN1C(=O)[C@@](O)(CC(=O)c2ccccc2)c2cc(Br)ccc21	x	5	x	x	4	x	x	x	x	x
CCCC1CCC2(CC1)CCC2OC(=S)Nc1cccc(I)c1 (centres undefined)	x	6	x	x	0	x	x	x	x	x
O=C1CC(c2ccsc2)Sc2ccccc2N1 (centres undefined)	i	1	0	-3	-7	0	89	0	100	0
COC(=O)C1=C(C(C)=O)C(c2ccc(C)cc2)n2nnnc2N1 (centres undefined)	i	6	-1	2	3	0	x	x	x	x
CCC1(C(=O)c2ccc(Cl)cc2)C2c3ccccc3OC(=O)C21C(=O)Nc1ccccc1 (centres undefined)	i	-17	4	x	-28	1.8*	84	0	106	0
Cc1ccc(NC(=O)C[n+]2cc(-c3ccccc3)n3c2CCC3)c(C)c1	i	3	0	-9	0	0	89	0	87	0
COc1cccc2sc(Nc3nnc(-c4cccs4)o3)nc12	i	5	-6	-6	-1	0.7*	94	0	91	0
COc1ccc2cc(C(C)C(=O)Nc3cccc(S(=O)(=O)N(C)C)c3)ccc2c1 (centres undefined)	x	4	1	x	-3	3.2*	100	0	94	0
O=C1/C(=C/c2cccs2)SC(=S)N1NS(=O)(=O)c1ccccc1	i	-1	1	-1	5	0	80	0	81	0
N/C(=N\OC(=O)Cc1ccccc1)c1cccnc1	i	5	0	x	-3	1	x	x	x	x
COc1ccc(N2CCN(CCNS(=O)(=O)c3ccc(F)cc3)CC2)cc1	x	-1	x	x	-3	x	x	x	x	x
COCCCN1C(=O)[C@H](CC(=O)NCCC(C)C)[C@]2(C(=O)OC)CCCCC=C12	x	-4	x	x	-2	x	x	x	x	x
